The source of these data is publication PMC9838217, “Structure of SALL4 zinc finger domain reveals link between AT-rich DNA binding and Okihiro syndrome”.

Numbering of substitutions follows the chain as printed.

Common to all, as to assay: HT-SELEX; high values mean tight binding
Conditions in all cases: protein: recombinant; vector His6-GST; dsDNA, one strand shown

In one assay the target is T1, SALL4 ZFC4 WT (HT-SELEX) (Mus musculus, UniProt Q8BX22 870-940).
T1 sequence: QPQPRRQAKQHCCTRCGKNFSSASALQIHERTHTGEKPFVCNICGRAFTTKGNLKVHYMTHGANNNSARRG
In short, it runs like this: (§1)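 Residues 870–940 of mouse SALL4, forming zinc finger cluster 4, were expressed recombinantly, purified, and 1 µg was incubated with library DNA (1.5 µg first cycle, 200 ng later) in 100 µl of 10 mM Tris–HCl pH 7.5, 50 mM NaCl, poly(dI-dC) and DTT for 10 min at room temperature. Washed Ni2+ bead-captured complexes were PCR-amplified and reselected for up to 6 cycles in triplicate, and the products were sequenced on MiSeq and scanned for 6-mers. Binding signal is the fold change in each canonical k-mer's read fraction compared with the initial random library.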

The target of assay [1] is T2, SALL4 ZFC4 R900W (HT-SELEX) (Mus musculus, UniProt Q8BX22 870-940, R900W).
T2 sequence: T1 sequence with R31W
In short, it runs like this: as §1

Assay [2] deals with T3, SALL4 ZFC4 G921D (HT-SELEX) (Mus musculus, UniProt Q8BX22 870-940, G921D).
T3 sequence: T1 sequence with G52D
Summed up:
as §1

Regarding ATAGGA, the binding signal with SALL4 ZFC4 WT (HT-SELEX) was found to be 1.48 ± 0.0224 fold-change vs cycle 0; in assay [1], 1.56 ± 0.056 fold-change vs cycle 0; in assay [2], 1.45 ± 0.0712 fold-change vs cycle 0.

As to CACGTC, the binding signal with SALL4 ZFC4 WT (HT-SELEX) is 0.427 ± 0.0304 fold-change vs cycle 0; in assay [1], 0.52 ± 0.0494 fold-change vs cycle 0; in assay [2], 0.633 ± 0.0372 fold-change vs cycle 0.

With CTTTCA, the values for the binding signal (with SALL4 ZFC4 WT (HT-SELEX); in assay [1]; in assay [2]) were 1.3 ± 0.0524 fold-change vs cycle 0, 1.47 ± 0.103 fold-change vs cycle 0 and 1.35 ± 0.102 fold-change vs cycle 0, respectively.

Consider CTCATC, for which the binding signal amounted to 0.898 ± 0.0192 fold-change vs cycle 0 with SALL4 ZFC4 WT (HT-SELEX), 1.04 ± 0.0368 fold-change vs cycle 0 in assay [1] and 1.06 ± 0.0243 fold-change vs cycle 0 in assay [2].

Turning to CTAAGC, the results for the binding signal (in the assay with SALL4 ZFC4 WT (HT-SELEX); in assay [1]; in assay [2]) were 0.7 ± 0.0291 fold-change vs cycle 0, 0.793 ± 0.0207 fold-change vs cycle 0 and 0.857 ± 0.014 fold-change vs cycle 0, respectively.

Consider AACTCC, for which the binding signal was 0.917 ± 0.0119 fold-change vs cycle 0 with SALL4 ZFC4 WT (HT-SELEX), 1.02 ± 0.0156 fold-change vs cycle 0 in assay [1] and 1.06 ± 0.0177 fold-change vs cycle 0 in assay [2].

Take GGGAAA: the binding signal was determined as 0.693 ± 0.0334 fold-change vs cycle 0 in the assay with SALL4 ZFC4 WT (HT-SELEX), 0.767 ± 0.0294 fold-change vs cycle 0 in assay [1] and 0.812 ± 0.0285 fold-change vs cycle 0 in assay [2].

As for GATCCC, the binding signal with SALL4 ZFC4 WT (HT-SELEX) is 0.519 ± 0.025 fold-change vs cycle 0; in assay [1], 0.62 ± 0.0104 fold-change vs cycle 0; in assay [2], 0.711 ± 0.017 fold-change vs cycle 0.

ATTCAG: the figures for the binding signal (with SALL4 ZFC4 WT (HT-SELEX); in assay [1]; in assay [2]) were 1.31 ± 0.0442 fold-change vs cycle 0, 1.44 ± 0.0342 fold-change vs cycle 0 and 1.36 ± 0.0925 fold-change vs cycle 0, respectively.

As to AAGCTC, the binding signal in the assay with SALL4 ZFC4 WT (HT-SELEX) came out at 0.631 ± 0.0495 fold-change vs cycle 0; in assay [1], 0.76 ± 0.0539 fold-change vs cycle 0; in assay [2] it was 0.866 ± 0.0327 fold-change vs cycle 0.

GCTCAA: the binding signal in the assay with SALL4 ZFC4 WT (HT-SELEX) was determined as 0.548 ± 0.03 fold-change vs cycle 0; in assay [1], 0.644 ± 0.0305 fold-change vs cycle 0; in assay [2] it was 0.763 ± 0.038 fold-change vs cycle 0.

As for CGATAG, the binding signal with SALL4 ZFC4 WT (HT-SELEX) amounted to 0.68 ± 0.0214 fold-change vs cycle 0; in assay [1] it was 0.774 ± 0.0246 fold-change vs cycle 0; in assay [2] it was 0.851 ± 0.0176 fold-change vs cycle 0.

Take GATCTA: the binding signal with SALL4 ZFC4 WT (HT-SELEX) is 1.25 ± 0.0377 fold-change vs cycle 0; in assay [1], 1.36 ± 0.0544 fold-change vs cycle 0; in assay [2], 1.41 ± 0.0811 fold-change vs cycle 0.

As for AAAGCC, the figures for the binding signal (in the assay with SALL4 ZFC4 WT (HT-SELEX); in assay [1]; in assay [2]) were 0.465 ± 0.0355 fold-change vs cycle 0, 0.543 ± 0.0413 fold-change vs cycle 0 and 0.65 ± 0.0602 fold-change vs cycle 0, respectively.

For AACTCG, the results for the binding signal (in the assay with SALL4 ZFC4 WT (HT-SELEX); in assay [1]; in assay [2]) were 0.7 ± 0.0308 fold-change vs cycle 0, 0.798 ± 0.00905 fold-change vs cycle 0 and 0.871 ± 0.024 fold-change vs cycle 0, respectively.

Turning to CCACAA, the results for the binding signal (in the assay with SALL4 ZFC4 WT (HT-SELEX); in assay [1]; in assay [2]) were 0.612 ± 0.0144 fold-change vs cycle 0, 0.71 ± 0.0271 fold-change vs cycle 0 and 0.759 ± 0.0161 fold-change vs cycle 0, respectively.

ACCACA: the binding signal with SALL4 ZFC4 WT (HT-SELEX) worked out at 0.701 ± 0.0312 fold-change vs cycle 0; in assay [1], 0.793 ± 0.0317 fold-change vs cycle 0; in assay [2], 0.841 ± 0.0188 fold-change vs cycle 0.

For the sequence CTGAAC, the figures for the binding signal (with SALL4 ZFC4 WT (HT-SELEX); in assay [1]; in assay [2]) were 0.859 ± 0.0362 fold-change vs cycle 0, 0.995 ± 0.0342 fold-change vs cycle 0 and 1.01 ± 0.0412 fold-change vs cycle 0, respectively.

Turning to GTGCTA, the binding signal was found to be 0.592 ± 0.0163 fold-change vs cycle 0 with SALL4 ZFC4 WT (HT-SELEX), 0.69 ± 0.007 fold-change vs cycle 0 in assay [1] and 0.796 ± 0.0354 fold-change vs cycle 0 in assay [2].

As to ATCGTC, the binding signal came to 0.685 ± 0.0177 fold-change vs cycle 0 with SALL4 ZFC4 WT (HT-SELEX), 0.755 ± 0.0322 fold-change vs cycle 0 in assay [1] and 0.852 ± 0.0307 fold-change vs cycle 0 in assay [2].

For ATTGGC, the binding signal in the assay with SALL4 ZFC4 WT (HT-SELEX) came out at 0.461 ± 0.0252 fold-change vs cycle 0; in assay [1] it was 0.5 ± 0.0137 fold-change vs cycle 0; in assay [2], 0.665 ± 0.0716 fold-change vs cycle 0.

For ACTCCT, the binding signal in the assay with SALL4 ZFC4 WT (HT-SELEX) stood at 1.01 ± 0.0205 fold-change vs cycle 0; in assay [1], 1.15 ± 0.052 fold-change vs cycle 0; in assay [2], 1.144 ± 0.00693 fold-change vs cycle 0.

For the sequence CTGTTA, the values for the binding signal (with SALL4 ZFC4 WT (HT-SELEX); in assay [1]; in assay [2]) were 1.37 ± 0.0494 fold-change vs cycle 0, 1.47 ± 0.0717 fold-change vs cycle 0 and 1.39 ± 0.112 fold-change vs cycle 0, respectively.

On to CAACTG, for which the figures for the binding signal (with SALL4 ZFC4 WT (HT-SELEX); in assay [1]; in assay [2]) were 0.724 ± 0.0172 fold-change vs cycle 0, 0.829 ± 0.0401 fold-change vs cycle 0 and 0.9 ± 0.0128 fold-change vs cycle 0, respectively.

Turning to GGAAAA, the binding signal with SALL4 ZFC4 WT (HT-SELEX) is 1.11 ± 0.0508 fold-change vs cycle 0; in assay [1], 1.13 ± 0.0572 fold-change vs cycle 0; in assay [2], 1.12 ± 0.0269 fold-change vs cycle 0.

For the sequence CTAATA, the binding signal with SALL4 ZFC4 WT (HT-SELEX) turned out to be 2.24 ± 0.127 fold-change vs cycle 0; in assay [1], 2.01 ± 0.099 fold-change vs cycle 0; in assay [2] it was 1.81 ± 0.144 fold-change vs cycle 0.

Regarding AGTATA, the results for the binding signal (in the assay with SALL4 ZFC4 WT (HT-SELEX); in assay [1]; in assay [2]) were 2.16 ± 0.0916 fold-change vs cycle 0, 2.13 ± 0.148 fold-change vs cycle 0 and 1.85 ± 0.204 fold-change vs cycle 0, respectively.

As to AACGGG, the results for the binding signal (with SALL4 ZFC4 WT (HT-SELEX); in assay [1]; in assay [2]) were 0.4 ± 0.0225 fold-change vs cycle 0, 0.466 ± 0.0176 fold-change vs cycle 0 and 0.54 ± 0.0483 fold-change vs cycle 0, respectively.

ATGACC: the binding signal in the assay with SALL4 ZFC4 WT (HT-SELEX) worked out at 0.806 ± 0.0726 fold-change vs cycle 0; in assay [1], 0.891 ± 0.0488 fold-change vs cycle 0; in assay [2] it was 0.947 ± 0.065 fold-change vs cycle 0.

Consider CCAGTA, for which the binding signal with SALL4 ZFC4 WT (HT-SELEX) was found to be 0.785 ± 0.049 fold-change vs cycle 0; in assay [1] it was 0.922 ± 0.0301 fold-change vs cycle 0; in assay [2], 0.962 ± 0.0332 fold-change vs cycle 0.
